Reference: PubChem BioAssay (NCATS)
Results filed as inconclusive are left out. A number with no mark means an inactive call. Activity calls are given as the source filed them. The call rests on the fitted dose curve; in most records, active means well fitted inhibition curve with a large enough effect; inconclusive means small, poorly fitted or top-dose-only effect; inactive means flat fitted curve, though single readings scatter.

molecular target: Glutathione peroxidase 1 (Homo sapiens) (UniProt P07203); assay: Primary qHTS Assay for Inhibitors of Recombinant Selenoprotein Glutathione Peroxidase 1 (GPX1) (AID 1845191); details: recombinant GPX1, GR-coupled NADPH fluorescence, 15 min; series mostly up to 48.8 µM; activity, negative = inhibition: at the top concentration
Sequence (P07203 whole entry, looked up): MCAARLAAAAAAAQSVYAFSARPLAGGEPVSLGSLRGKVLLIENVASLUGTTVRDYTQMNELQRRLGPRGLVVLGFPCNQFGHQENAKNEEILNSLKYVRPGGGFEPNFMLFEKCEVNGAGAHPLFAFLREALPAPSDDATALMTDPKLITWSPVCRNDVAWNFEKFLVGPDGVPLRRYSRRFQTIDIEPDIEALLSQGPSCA
Outline: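 NADPH consumption tracked by fluorescence at 340/450 nm between t=0 and t=15 min, room temperature. Final mix: 10 nM GPX1, 100 nM glutathione reductase, 1 mM GSH, 0.5 mM NADPH, 0.5 mM cumene hydroperoxide, 0.01% BSA; 30 min compound–enzyme preincubation.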
Further: nearly all actives have a fitted effect of over 65% in size.
On the % scale 0 is the no-effect control and ±100 the full control effect.

Structure (SMILES) | activity, negative = inhibition | outcome
CC(=O)OCC(=O)[C@@]1(O)CCC2C3CCC4=CC(=O)CC[C@]4(C)C3[C@@H](O)C[C@@]21C (stereo not given in full) | 0.576% | –
CCOC(=O)[C@H](CCc1ccccc1)N[C@@H](C)C(=O)N(CC(=O)O)C1Cc2ccccc2C1 | – | inactive
C[C@H]1NCc2cc(-c3ccc4c(=O)c(C(=O)O)cn(C5CC5)c4c3OC(F)F)ccc21 | -8.45% [at 27.7 µM] | –

molecular target: Phospholipid hydroperoxide glutathione peroxidase GPX4 (Homo sapiens) (UniProt P36969); assay: Primary qHTS Assay for Inhibitors of Recombinant Selenoprotein Glutathione Peroxidase 4 (GPX4) (AID 1845192); details: recombinant GPX4, GR-coupled NADPH fluorescence, 15 min; series mostly up to 50 µM; activity change, negative = inhibition: at the top concentration
Sequence (P36969 whole entry, looked up): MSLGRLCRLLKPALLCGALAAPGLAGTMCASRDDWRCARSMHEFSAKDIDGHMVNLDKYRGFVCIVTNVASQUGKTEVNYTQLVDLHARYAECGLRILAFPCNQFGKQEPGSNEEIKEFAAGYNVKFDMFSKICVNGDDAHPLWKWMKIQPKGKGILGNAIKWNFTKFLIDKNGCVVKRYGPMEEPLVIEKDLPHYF
Outline: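 NADPH consumption followed by fluorescence at 340/450 nm, t=0 and after 15 min at room temperature. Reaction started with cumene hydroperoxide (0.5 mM final) after 30 min compound–GPX4 preincubation; final 200 nM GPX4, 100 nM GR, 1 mM GSH, 0.5 mM NADPH.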

Structure (SMILES) | outcome | activity change, negative = inhibition | Potency
CCCc1ccc(OCC(=O)N2CCN(C(=O)COc3ccc(CCC)cc3OC)CC2)c(OC)c1 | inactive | – | –
O=C1NCCN1CCN1CCC(c2cn(-c3ccc(F)cc3)c3ccc(Cl)cc23)CC1 | – | -18.5% | –
CC(C)Cc1ccc(C(C)C(=O)OCc2ccccn2)cc1 (stereo not given) | inactive | – | –
Cc1c(F)cc2c(=O)c(C(=O)O)cn3c2c1CCC3C (stereo not given) | – | -3.42% | –
CC(=O)/C=C/C=C1/C2CCC(C2)C1(C)C (stereo not given) | inactive | – | –
C/C(=C(/OCCOc1ccc(Cl)cc1)c1ccc(Cl)cc1Cl)n1ccnc1 | inactive | – | –
NS(=O)(=O)c1cc(C(=O)NN2C[C@H]3[C@H]4CCC(C4)[C@H]3C2)ccc1Cl | – | 0.544% | –
Cc1cc(O)c2c(O)c3c(O)cccc3cc2c1 | – | -18.3% | –
C[N+]1(C)CCC(OC(=O)C(O)(c2ccccc2)C2CCCC2)C1 (stereo not given) | inactive | – | –
C[C@H]1C[C@H]2[C@@H]3CCC4=CC(=O)C=C[C@]4(C)[C@H]3C(=O)C[C@]2(C)[C@@]1(O)C(=O)CO | – | – | inactive
OC(CCCN1CCCCC1)(c1ccccc1)c1ccccc1 | – | -1.52% | –
CCCCC/C=C\C/C=C\CCCCCCCC(=O)NC(C)c1ccccc1 (stereo not given) | – | 3.39% | –
O=C(OCC(O)CO)c1ccccc1Nc1ccnc2c(C(F)(F)F)cccc12 (stereo not given) | inactive | – | –
CCCC(=O)O[C@]1(C(=O)CCl)[C@@H](C)C[C@H]2[C@@H]3CCC4=CC(=O)C=C[C@]4(C)[C@@]3(F)C(=O)C[C@@]21C | inactive | – | –
CO[C@@H]1[C@@H](O[C@@H]2O[C@H](C)[C@@H](O[C@H]3C[C@@](C)(O)[C@@H](O)[C@H](C)O3)[C@H](N(C)C)[C@H]2O)[C@@H](CC=O)C[C@@H](C)[C@@H](O[C@@H]2CC[C@H](N(C)C)[C@@H](C)O2)/C=C/C=C/C[C@@H](C)OC(=O)C[C@H]1OC(C)=O | – | -25.8% | –
CN(C)CCOC(c1ccccc1)c1ccc(Br)cc1 (stereo not given) | – | -12.4% | –
CCCCCOc1ccccc1/C(=C\SC)n1ccnc1 | – | -15.5% | –
O=C(c1ccccc1)c1ccccc1 | inactive | – | –
COC(=O)/C=C\C(=O)OC | – | -14.9% | –

Structure (SMILES) | outcome | activity change, negative = inhibition | Potency
O=C(CO)[C@@H](O)[C@H](O)[C@@H](O)CO | inactive | – | –
CC(CC(C#N)(c1ccccc1)C(C)C)N(C)C (stereo not given) | – | -11.2% | –
O=C(Nc1ccc(Cl)cc1)Nc1ccc(Cl)c(Cl)c1 | – | 2.75% | –
CCCCCC1Nc2cc(C(F)(F)F)c(S(N)(=O)=O)cc2S(=O)(=O)N1 (stereo not given) | – | -18.8% | –
O=C1NC(c2ccccc2)(c2ccccc2)C(=O)N1COP(=O)(O)O | inactive | – | –
CCCC(=O)OCOC(=O)C1=C(C)NC(C)=C(C(=O)OC)C1c1cccc(Cl)c1Cl (stereo not given) | – | -9.61% | –
C/C(=N\O)[C@@H](C)NCC(C)(C)CN[C@H](C)/C(C)=N/O | inactive | – | –
COc1ccc(-n2nc(CCC(=O)N(C)O)cc2-c2ccc(Cl)cc2)cc1 | inactive | – | –
CCCC(=O)O[C@]1(C(=O)CC)CC[C@H]2[C@@H]3CCC4=CC(=O)CC[C@]4(C)[C@H]3[C@@H](O)C[C@@]21C | – | -13.7% | –
O=C(C1CCCCC1)N1CC(=O)N2CCCc3ccccc3C2C1 (stereo not given) | inactive | – | –
CC(C)(C)C(O)/C=C/c1ccc2c(c1)OCO2 (stereo not given) | inactive | – | –
O=C(OCC(COC(=O)c1cccnc1)(COC(=O)c1cccnc1)COC(=O)c1cccnc1)c1cccnc1 | – | 2.88% | –
CC(=O)N[C@@H](CCC(N)=O)C(=O)O | – | -11.2% | –
CC(=O)N(c1onc(C)c1C)S(=O)(=O)c1ccc(N)cc1 | – | -4.35% | –
O=C(COCCOCCOCC(=O)Nc1c(I)cc(I)c(C(=O)O)c1I)Nc1c(I)cc(I)c(C(=O)O)c1I | – | 3.62% | –
CC(=O)OCC(=O)[C@@]1(O)CCC2C3CCC4=CC(=O)CC[C@]4(C)C3[C@@H](O)C[C@@]21C (stereo not given in full) | – | 4.5% | –
CCOC(=O)[C@H](CCc1ccccc1)N[C@@H](C)C(=O)N(CC(=O)O)C1Cc2ccccc2C1 | inactive | – | –
C[C@H]1NCc2cc(-c3ccc4c(=O)c(C(=O)O)cn(C5CC5)c4c3OC(F)F)ccc21 | – | -7.55% [at 27.8 µM] | –
